Pf growth 48h – P. falciparum growth inhibition at 48 hours (one generation) | Potency, µM (top dose mostly 28.7 µM), for the others: at the highest dose activity change, negative = inhibition, actives largely listed as inhibitors | AID 504832 | 310,000 tested, 5.9% active | P. falciparum luciferase growth in erythrocytes, 48 h; further: potency means the concentration at half of the fitted maximal effect; on the % scale 0 is the no-effect control and ±100 the full control effect
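Cell-based growth assay: transgenic P. falciparum expressing firefly luciferase, cultured in red cells within RPMI 1640 containing 0.5% w/v Albumax, 24 mM bicarbonate and gentamycin. A drop in luciferase activity indicates inhibition.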
Shiga toxin inh – Shiga toxin inhibition. 290,000 tested, 9.2% active. Vero cells, Shiga toxin protein synthesis inhibition reporter. AID 2315. inhibition, % at 38.7 µM; in the data active means inhibition mostly above about 28%, no sharp cut-off; inactive means mostly below about 43%; further: 0% is about no effect
NS1 function inh – inhibitors of influenza NS1 protein function; Potency, µM (doses to about 46.1 µM), for the others: at the highest dose activity, positive = more growth; 270,000 tested, 0.4% active; calls by dose curve; further: potency means the concentration at half of the fitted maximal effect; actives are rising curves; nearly all actives have a fitted effect of over 50% in size
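Recovery from NS1-induced slow growth read by OD600 in budding yeast switched to galactose assay medium (pH 6.0, -URA) at 1:100 dilution. Compound 23 nl per well; the matching strain lacking NS1 serves as control.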
Pf growth 96h – inhibits malaria parasite growth, 96 h; P. falciparum luciferase reporter growth, 96 h; Potency, µM (titrated, usually from 28.7 µM), for the others: at the top dose activity change, negative = inhibition, usual class: inhibitors; 320,000 tested, 6.9% active; AID 504834; further: potency means the concentration at half of the fitted maximal effect; on the % scale 0 is the no-effect control and ±100 the full control effect
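Erythrocytes infected with luciferase-expressing P. falciparum were dispensed at 2% hematocrit and 0.05% parasitemia (final), then incubated with compounds 96 hours at 37 C in 5% CO2. Luminescence after detection reagent addition reported growth.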
CHX counter – affects cycloheximide protein synthesis inhibition readout, counter-screen. cell reporter, cycloheximide protein synthesis inhibition counterscreen. max response, %. 300,000 tested, 12% active. AID 2314; in the data active means max response mostly above about 13%, no sharp cut-off; inactive means mostly below about 14%; further: read at 38.3 µM for the half of the compounds with a filed dose; 0% is about no effect
SARS PLpro yeast – inhibitors of SARS-CoV papain-like protease in yeast; S. cerevisiae expressing SARS-CoV PLpro, growth rescue; Potency, µM (highest dose often 32.9 µM), for the others: top-dose activity, positive = growth rescue, actives largely listed as activators; 330,000 tested, 0.19% active; AID 485353; calls by dose curve; further: potency means the concentration at half of the fitted maximal effect; 0% is about no effect; nearly all actives have a fitted effect of over 55% in size
Active calls of the source: *; ? = inconclusive; . = not tested or not shown. Shown are actives, neighbours in structure and some others; about 21% of the full set was active somewhere. Unless noted, the call rests on the fitted dose curve; in most records, active means well fitted inhibition curve with a large enough effect; inconclusive means small, poorly fitted or top-dose-only effect, or another doubt; inactive means no such curve, though single readings can be large or run the other way.

SMILES	Pf growth 48h	Shiga toxin inh	NS1 function inh	Pf growth 96h	CHX counter	SARS PLpro yeast
O=C(N/N=C/c1ccc2c(c1)OCCO2)c1ccncc1	4%	29	7%	15%	21	0%
COc1ccc(NS(=O)(=O)c2cccc(-c3n[nH]c(=S)n3Cc3ccccc3)c2)cc1	?	-9	.	24%	5	9%
O=C(O)c1ccccc1OCCOc1ccccc1	16%	12	-58%	-15%	8	7%
CCOC(=O)c1ccc(N2CN(CC)CNC2=S)cc1	6%	12	5%	0%	9	10µM*
CCN(CCCNC(=O)CNC(=O)c1nn(-c2ccc(OC)cc2OC)c(=O)c2ccccc12)c1cccc(C)c1	?	23	14%	10%	-3	-2%
CSS(=O)(=O)c1cccc2cccnc12	-12%	23	-56%	-6%	2	-4%
Cc1noc(C)c1C(=O)OCC(=O)NC1CCCCC1C (stereo not drawn)	?	.	.	24%	.	16%
O=C(Nc1ccc2c(c1)CCC2)C1CCN(c2c3c(nc4ncnn24)CCC3)CC1	12µM*	-6	?	-9%	1	1%
O=C(CCc1nnc(-c2ccc3c(c2)OCO3)o1)N1CCC(c2ccc(F)cc2)C1 (stereo not drawn)	8%	108*	-6%	?	31*	-1%
CCCC(C(=O)NNC(=O)c1ccncc1)c1ccccc1 (stereo not drawn)	.	.	.	.	.	20%
NNC(=O)C1CC(O)CN1S(=O)(=O)c1ccc2ccccc2c1 (stereo not drawn)	-28%	.	.	-11%	.	4%
Nc1c(Cl)cc(C2=NCCn3nc4cc(C(F)(F)F)ccc4c32)cc1Cl	?	.	.	?	.	1%
Cc1ccc(-c2noc(CSc3nnc(-c4ccncc4)n3-c3ccc(C)cc3)n2)cc1	?	-13	-36%	12µM*	0	-5%
CC(C)Cn1c(N)c(C(=O)COC(=O)Cc2cccc(C(F)(F)F)c2)c(=O)n(C)c1=O	9.3µM*	.	.	?	.	-8%
O=C(CC1S/C(=N/N=C/c2c[nH]c3ccc(OCc4ccccc4)cc23)NC1=O)Nc1ccccc1 (stereo not drawn)	18%	-8	3%	12µM*	-5	-18%
CCN1C(=O)[C@H]2[C@@H](c3ccc(Cl)cc3)N3C(=O)CN(CCOC)C(=O)[C@@]3(C)[C@H]2C1=O	32%	-3	-3%	11%	-3	-1%
O=C(CCN1C(=O)c2ccccc2S1(=O)=O)NCc1ccccc1	-26%	.	.	35%	.	3%
COc1ccc(CCN2C(=O)CSC2=S)cc1OC	-8%	-6	-6%	?	-3	1%
Clc1cccc(Cl)c1CSc1nnc(/C=C/c2ccccc2)o1	55%	76	3%	0%	5	1%
Cc1csc(=O)n1CCC(=O)OCC(=O)NNC(=O)c1ccc(Cl)cc1	7%	.	.	2%	.	0%
CCOC(=O)Cc1csc(NC(=O)COc2ccc(C)c(C)c2)n1	121%	41*	-6%	32%	33*	-2%
COc1ccc(N2C(=O)CSC23CCCCC3)cc1	-12%	2	-5%	.	-2	-2%
COc1ccc(Nc2cc(Cl)nc(N)n2)cc1OC	-13%	11	.	0%	13	-3%
O=[N+]([O-])c1cc2c(cc1/C=N/Nc1nc(Nc3ccccc3)nc(N3CCCCC3)n1)OCO2	4.7µM*	14	?	2.9µM*	13	1%
CCOc1ccc(C(=O)CCC(=O)N(CC)CC(=O)NCc2ccc(Cl)cc2)cc1	27%	23	-11%	?	9	-3%
SMILES	Pf growth 48h	Shiga toxin inh	NS1 function inh	Pf growth 96h	CHX counter	SARS PLpro yeast
NC1(P(=O)(O)O)CCCCC1	.	.	-1%	.	.	.
COc1ccc(OC)c(CN2CCN(C(=O)CCC(=O)c3cccs3)CC2)c1	?	.	.	-19%	.	2%
O=C(NCc1ccccc1Cl)c1ccc(-c2ccccc2)cc1	18%	47*	-5%	?	22*	-4%
CCn1cc(Cl)c(C(=O)Nc2nccs2)n1	76%	32*	-4%	81%	33*	3%
CCCNC(=O)c1csc(Nc2cccc3ccccc23)n1	9.3µM*	.	-167%	6.6µM*	-2	-19%
Cc1cc2c3c(c1)C(C)CC(C)(C)N3C(=O)C2=O (stereo not drawn)	-18%	11	-6%	0%	-2	-1%
COc1ccc(C2/C=C\CN(C(=O)Nc3ccccc3)CC(=O)N2Cc2ccc(F)cc2)cc1 (stereo not drawn)	?	-2	2%	22%	-7	-6%
COc1ccc(-c2nc(C#N)c(NCc3cccnc3)o2)cc1OC	?	-12	9%	10µM*	-3	-4%
COc1ccc(-c2oc3ncn(CCN4CCOCC4)c(=N)c3c2-c2ccc(OC)cc2)cc1	7.4µM*	-11	-10%	22%	-2	-7%
CCN(c1ccccc1)S(=O)(=O)c1ccc2ccccc2c1	-6%	17	-7%	-6%	2	-6%
CC(NC(=S)NC1CCC(C(C)(C)C)CC1)c1ccccc1 (stereo not drawn)	7.4µM*	-5	18%	9.3µM*	-2	-2%
O=C(Nc1nc2ccccc2[nH]1)c1cccc(S(=O)(=O)N2CCOCC2)c1	33%	42*	-16%	37%	39*	-1%
Cc1cccc(S(=O)(=O)c2c(N)n(/N=C/c3cccnc3)c3nc4ccccc4nc23)c1	-20%	-26	-90%	.	-3	-2%
CN(C)c1ccc(C(=O)OCC(=O)NCC2CCCO2)cc1 (stereo not drawn)	.	1	0%	7%	2	1%
Cn1c(/C=C/c2ccccc2[N+](=O)[O-])nc2ccccc2c1=O	-18%	33	-9%	-27%	9.2*	-9%
Cc1nc(C(F)(F)F)ccc1C(=O)Nc1ccc2ccccc2n1	31%	49*	-2%	?	21*	-1%
